The source of these data is PubChem BioAssay (EPA / NIEHS).

The structures appear in SMILES notation. Active and inactive are the calls of the source. Rule for the calls: active = hit-call score of the fitted dose curve at least 0.9, where 1 is the maximum; inactive = score below 0.9.

For orientation: AC50 means the concentration at which the activity in the assay is half-maximal.

Sequence of X-box-binding protein 1 (Homo sapiens) (P17861 whole entry, looked up): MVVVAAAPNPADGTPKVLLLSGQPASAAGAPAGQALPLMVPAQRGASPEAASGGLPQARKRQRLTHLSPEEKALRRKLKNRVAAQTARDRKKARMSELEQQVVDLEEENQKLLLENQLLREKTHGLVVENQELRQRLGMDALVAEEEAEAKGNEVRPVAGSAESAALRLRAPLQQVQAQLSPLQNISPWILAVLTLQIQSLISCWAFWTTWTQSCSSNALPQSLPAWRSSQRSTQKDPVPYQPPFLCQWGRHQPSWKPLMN

This assay concerns the target X-box-binding protein 1 (Homo sapiens) (UniProt P17861). Kind of assay: ATG_Xbp1_CIS: Attagene CIS-FACTORIAL HepG2 Assay for human X-box Binding Protein 1 (XBP1) (AID 2282972). As to conditions: HepG2 XBP1 cis-element reporter, Attagene multiplex; actives raise or lower the signal. As to the method: ATG_CIS is a cell-based, multiplexed-readout assay that uses HepG2, a human liver cell line, with measurements taken at 24 hours after chemical dosing in a 24-well plate.ATG_Xbp1_CIS is one of 52 assay component(s) measured or calculated from the ATG_CIS assay. It is designed to make measurements of mRNA induction, a form of inducible reporter, as detected with fluorescence intensity signals by Reverse transcription polymerase chain reaction (RT-PCR) and Capillary electrophoresis technology.Data from the assay component ATG_Xbp1_CIS was analyzed into 1 assay endpoint. This assay endpoint, ATG_Xbp1_CIS, was analyzed with bidirectional fitting relative to DMSO as the negative control and baseline of activity. Using a type of inducible reporter, measures of mRNA for gain or loss-of-signal activity can be used to understand the reporter gene at the transcription factor-level as they relate to the gene XBP1. Furthermore, this assay endpoint can be referred to as a primary readout, because this assay has produced multiple assay endpoints where this one serves a reporter gene function. To generalize the intended target to other relatable targets, this assay endpoint is annotated to the dna binding intended target family, where the subfamily is basic leucine zipper.
Human liver HepG2 cells are transiently transfected with multiple reporter transcription units (MRTUs) in 6-well plates using FuGene 6 reagent (Roche; 3 ml FuGene/1 mg DNA). The MRTU constructs are regulated by a cis-regulating element (promoter). […] A major difference between the CIS and TRANS system is that in CIS activities of endogenous TFs are measured, whereas the TRANS assay evaluates changes in activities of exogenous, chimeric NR-Gal4 proteins. […] At the end of 24 hour incubation, total RNA was isolated using TriZol reagent (Invitrogen). The isolated RNA is then reverse-transcribed using oligo(dT) primer and Mo-MLV reverse transcriptase (Invitrogen) with DNAse I (Ambion) treatment for 30 min. The one-tenth of the produced cDNA was amplified by PCR using Taq DNA polymerase (Invitrogen) and two reporter sequence-specific primers. The PCR products were fluorescently labeled by primer extension with 6-arboxyfluorescein (6-FAM) 5'-labeled reporter sequence-specific primer (2 min at 95 C, 20 s at 68 C and 10 min at 72 C) and these products were digested with 5U of HpaI (New England Biolabs) for 2h at 37 C. The fragments were purified using Qiaquick PCR columns (Qiagen), analyzed on an ABI 3130xL genetic analyzer (Applied Biosystems) with peak positions identified by using a set of X-rhodamine (ROX)-labeled MapMarker1000 molecular weight standards (BioVentures). The raw capillary electrophoresis data was processed using Attagraph software (Attagene).
Regarding `CC(CC=O)c1ccccc1` (stereo not given), the compound was classed as inactive.
As for `COc1cc(C)ccc1C(C)C`, the compound was classed as inactive.
`O=C(Nc1ccccc1)c1ccccc1O`: the AC50 was 44.4 µM (active).
Take `C=CC=CC=CCCCCC`: the compound was called inactive.
Still for that read-out and setting: as for `CCCCCC(C)O` (stereo not given), the entry is “inactive”.
Still for that read-out and setting: as for `COC=O`, the entry is “inactive”; as for `CCOC(=O)[C@H](C)O`, “inactive”.
Regarding `CCO[Si](CCCN=C=O)(OCC)OCC`, the outcome was inactive.
Still for that read-out and setting: as for `Cn1c([N+](=O)[O-])cnc1COC(N)=O`, the entry is “inactive”; as for `O=C1C=CC(=O)O1`, “inactive”.
Turning to `O=c1c2ccccc2oc2ccccc12`, the result was inactive.
Still for that read-out and setting: as for `Cc1cnc(NC(=O)C2=C(O)c3ccccc3S(=O)(=O)N2C)s1`, the entry is “inactive”; as for `COC(=O)/C=C\C(=O)O`, “inactive”; as for `Cc1cc(C)c(C)c(C)c1`, “inactive”.
As to `CCC(=O)Oc1ccc(/C(CC)=C(\CC)c2ccc(OC(=O)CC)cc2)cc1`, the AC50 was 27.5 µM (active).
With `C[Si](C)O[Si](C)(C)O[Si](C)(C)O[Si](C)C`, the compound was called inactive.
Take `Cc1cccc(N)n1`: the compound was called inactive.
On the same count and under the same terms, as for `Cc1cc(C)c(C(=O)O)c(C)c1`, the entry is “inactive”; as for `CC1(C)S[C@@H]2[C@H](NC(=O)COc3ccccc3)C(=O)N2[C@H]1C(=O)O`, “inactive”; as for `CCCCC(CC)COCC1CO1` (stereo not given), “inactive”.
Same read-out and setting: for `OC1OCCOC1O` (stereo not given) the value was “inactive”.
The same measure, in the same setting: as for `CCCCCC/C=C/C=O`, the entry is “inactive”.
Consider `OCCN(CCO)c1ccccc1`, for which the result was inactive.
As for `OC1CCCC1`, the result was inactive.
In the case of `CCCCC/C=C\C/C=C\CCCCCCCC(=O)OC`, the compound was classed as inactive.
`CNC(=S)NN`: the call was inactive.
The same measure, in the same setting: as for `CCCCCCCOC(=O)CCC`, the entry is “inactive”; as for `CC(C)(C)C(=O)CCc1ccc(Cl)cc1`, “inactive”.
Still for that read-out and setting: as for `COC(=O)c1ccccc1OC`, the entry is “inactive”; as for `CCCC(=O)OCc1ccccc1`, “inactive”.
Same read-out and setting: as for `COC(F)(F)C(F)(C(F)(F)F)C(F)(F)F`, the entry is “inactive”; as for `CC(=O)OC1C2(C)CCC(C2)C1(C)C` (stereo not given), “inactive”.
For `COC(=O)/C=C/C(C)=C\C=C\C(C)=C\C=C\C=C(C)\C=C\C=C(C)\C=C\C(=O)O`, the compound was classed as inactive.
`Nc1cccc(C(F)(F)F)c1`: the result was inactive.
On the same count and under the same terms, as for `COCCCOCCCOC`, the entry is “inactive”.
As to `O=C1C(N(CO)C(=O)NCO)N(CO)C(=O)N1CO` (stereo not given), the result was inactive.
Still for that read-out and setting: as for `O=S(=O)(O)c1ccccc1C=Cc1ccc(-c2ccc(C=Cc3ccccc3S(=O)(=O)O)cc2)cc1`, the entry is “inactive”.
On to `CCCCCCCCCCCCCCCCCC#N`, for which the compound was classed as inactive.
On to `Cc1ccc2oc(=O)ccc2c1`, for which the compound was called inactive.
The same measure, in the same setting: as for `C=CC(C)(C)C`, the entry is “inactive”.
